Measurements reported in PubChem BioAssay AID1159580 (chemical genetic matrix, 2015).
Screen size: about 5,500 compounds; about 2,000 (36%) were called active. Inconclusive results (about 18%) are left out. Cut-off read from the data, not from the text of the source: active = normalized growth mostly below about 0.91 (no sharp cut-off); inconclusive = no clear call, values can overlap the other calls; inactive = mostly above about 0.92. Some of the results follow.

Experiment: chemical genetic growth profiling, strain panel (AID 1159580);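 note: tested at 20 µM; growth read once vehicle control cultures reached saturation at 30 °C; 1 = growth at the plate median or of vehicle wells; lower values mean less growth of the strain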
Conditions: growth OD

Measured: normalized growth

CC(=O)O[C@H]1CC[C@]2(C)C3C(=O)[C@@H](OC(C)=O)[C@@]4(C)C(C[C@@H]5O[C@]6(CCC(C)CO6)[C@@H](C)[C@@H]54)C3CC[C@H]2C1 (stereo not given in full)
inactive: S. cerevisiae deletion strains, locus YBR021W, strain FUR4, hits give low values 1.01 | S. cerevisiae deletion strains, locus YBR229C, strain ROT2, hits give low values 0.997 | S. cerevisiae deletion strains, locus YCL029C, strain bik1, hits give low values 0.996 | S. cerevisiae deletion strains, locus YDL035C, strain GPR1, hits give low values 1.03 | S. cerevisiae deletion strains, locus YDL074C, strain BRE1, hits give low values 1.06 | S. cerevisiae deletion strains, locus YDL101C, strain DUN1, hits give low values 0.986 | S. cerevisiae deletion strains, locus YDL134C, strain PPH21, hits give low values 0.998 | S. cerevisiae deletion strains, locus YDL185W, strain tfp1, hits give low values 0.986 | S. cerevisiae deletion strains, locus YDL192W, strain arf1, hits give low values 1 | S. cerevisiae deletion strains, locus YDR101C, strain arx1, hits give low values 1.01 | S. cerevisiae deletion strains, locus YDR162C, strain NBP2, hits give low values 1.02 | S. cerevisiae deletion strains, locus YDR318W, strain mcm21, hits give low values 0.991 | S. cerevisiae deletion strains, locus YDR388W, hits give low values 0.99 | S. cerevisiae deletion strains, locus YDR502C, strain sam2, hits give low values 0.984 | S. cerevisiae deletion strains, locus YEL061C, strain CIN8, hits give low values 0.999 | S. cerevisiae deletion strains, locus YER110C, hits give low values 0.983 | S. cerevisiae deletion strains, locus YER155C, strain BEM2, hits give low values 0.984 | S. cerevisiae deletion strains, locus YER167W, strain BCK2, hits give low values 0.993 | S. cerevisiae deletion strains, locus YGL078C, strain dbp3, hits give low values 0.963 | S. cerevisiae deletion strains, locus YGL086W, strain mad1, hits give low values 0.986 | S. cerevisiae deletion strains, locus YGL248W, strain PDE1, hits give low values 0.985 | S. cerevisiae deletion strains, locus YGR135W, strain pre9, hits give low values 0.978 | S. cerevisiae deletion strains, locus YGR252W, strain gcn5, hits give low values 1.04 | S. cerevisiae deletion strains, locus YHR030C, strain SLT2, hits give low values 0.992 | S. cerevisiae deletion strains, locus YHR079C, strain IRE1 (second series), hits give low values 0.99 | S. cerevisiae deletion strains, locus YHR094C, strain hxt1, hits give low values 0.987 | S. cerevisiae deletion strains, locus YHR129C, strain ARP1, hits give low values 0.991 | S. cerevisiae deletion strains, locus YHR200W, strain rpn10, hits give low values 0.982 | S. cerevisiae deletion strains, locus YIL066C, strain RNR3, hits give low values 1.01 | S. cerevisiae deletion strains, locus YIL073C, strain SPO22, hits give low values 1.01 | S. cerevisiae deletion strains, locus YIL125W, strain kgd1, hits give low values 0.987 | S. cerevisiae deletion strains, locus YIR030C, strain dcg1, hits give low values 0.988 | S. cerevisiae deletion strains, locus YJL095W, strain BCK1, hits give low values 0.996 | S. cerevisiae deletion strains, locus YJL134W, strain LCB3, hits give low values 0.993 | S. cerevisiae deletion strains, locus YJL168C, strain set2, hits give low values 0.994 | S. cerevisiae deletion strains, locus YJL187C, strain SWE1 (second series), hits give low values 0.988 | S. cerevisiae deletion strains, locus YKL009W, strain mrt4, hits give low values 0.994 | S. cerevisiae deletion strains, locus YKL068W, hits give low values 0.997 | S. cerevisiae deletion strains, locus YKL085W, strain MDH1 (second series), hits give low values 0.987 | S. cerevisiae deletion strains, locus YKL085W, strain MDH1, hits give low values 0.987 | S. cerevisiae deletion strains, locus YKL190W, strain CNB1, hits give low values 0.998 | S. cerevisiae deletion strains, locus YKR001C, strain vps1, hits give low values 0.982 | S. cerevisiae deletion strains, locus YLR039C, strain RIC1, hits give low values 1.05 | S. cerevisiae deletion strains, locus YLR058C, strain SHM2, hits give low values 1 | S. cerevisiae deletion strains, locus YLR102C, strain apc9, hits give low values 0.985 | S. cerevisiae deletion strains, locus YLR268W, strain sec22, hits give low values 1.01 | S. cerevisiae deletion strains, locus YLR330W, strain CHS5, hits give low values 0.996 | S. cerevisiae deletion strains, locus YLR371W, strain rom2, hits give low values 0.99 | S. cerevisiae deletion strains, locus YLR418C, strain cdc73, hits give low values 0.977 | S. cerevisiae deletion strains, locus YML016C, strain PPZ1, hits give low values 0.981 | S. cerevisiae deletion strains, locus YML032C, strain rad52, hits give low values 1.01 | S. cerevisiae deletion strains, locus YML124C, strain tub3, hits give low values 0.991 | S. cerevisiae deletion strains, locus YMR078C, strain ctf18, hits give low values 0.992 | S. cerevisiae deletion strains, locus YMR223W, strain ubp8, hits give low values 0.994 | S. cerevisiae deletion strains, locus YMR307W, strain GAS1, hits give low values 1 | S. cerevisiae deletion strains, locus YNL067W, strain RPL9B, hits give low values 0.981 | S. cerevisiae deletion strains, locus YNL153C, strain GIM3, hits give low values 0.988 | S. cerevisiae deletion strains, locus YNL233W, strain BNI4, hits give low values 0.988 | S. cerevisiae deletion strains, locus YNL250W, strain rad50, hits give low values 0.968 | S. cerevisiae deletion strains, locus YNL271C, strain bni1, hits give low values 0.976 | S. cerevisiae deletion strains, locus YNL298W, strain CLA4, hits give low values 0.991 | S. cerevisiae deletion strains, locus YNL307C, strain MCK1, hits give low values 0.986 | S. cerevisiae deletion strains, locus YNL322C, strain KRE1, hits give low values 0.997 | S. cerevisiae deletion strains, locus YNR052C, strain pop2, hits give low values 0.974 | S. cerevisiae deletion strains, locus YOL012C, strain htz1 0.895 | S. cerevisiae deletion strains, locus YOL147C, strain pex11, hits give low values 0.986 | S. cerevisiae deletion strains, locus YOR061W, strain CKA2, hits give low values 1 | S. cerevisiae deletion strains, locus YOR069W, strain VPS5, hits give low values 0.996 | S. cerevisiae deletion strains, locus YOR136W, strain idh2, hits give low values 0.988 | S. cerevisiae deletion strains, locus YOR144C, strain elg1, hits give low values 0.992 | S. cerevisiae deletion strains, locus YOR184W, strain ser1, hits give low values 1.01 | S. cerevisiae deletion strains, locus YOR316C, strain cot1, hits give low values 0.987 | S. cerevisiae deletion strains, locus YPL055C, strain LGE1, hits give low values 1.02 | S. cerevisiae deletion strains, locus YPL241C, strain CIN2, hits give low values 0.996 | S. cerevisiae deletion strains, locus YPR119W, strain clb2, hits give low values 0.98 | S. cerevisiae deletion strains, locus YPR141C, strain kar3, hits give low values 0.983 | S. cerevisiae deletion strains, locus YPR163C, strain tif3, hits give low values 0.991 | S. cerevisiae deletion strains, locus YPR167C, strain met16, hits give low values 0.976 | S. cerevisiae deletion strains, strain wtn01, hits give low values 1.01 | S. cerevisiae strains, strain wild type, hits give low values 1.01
